Reference: PubChem BioAssay
Activity calls are given as the source filed them. Unless noted, the rule behind the calls is not given here.

How the values were obtained:
[1] = HepG2 liver cancer cell viability effects, profiling panel, resazurin fluorescence, 24 h, PK04 Diversity Set (AID 1172); conditions: higher = more signal; note: test concentration not given here
[2] = basal S. cerevisiae growth modulation, no modifier, primary screen, OD600, strain BY4716, 24 h, basal condition (AID 1173); conditions: OD600, 24 h, higher = more signal, called active from +8 up or from −8 down
[3] = MM1S myeloma cell viability, profiling panel, resazurin fluorescence, basal, 24 h, PK04 Diversity Set (AID 1174); conditions: higher = more signal, called active from +8 up or from −8 down;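 note: MM1S multiple myeloma cell line; test concentration not given here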
[4] = target: Dihydroorotate dehydrogenase (quinone), mitochondrial (Plasmodium falciparum (isolate 3D7)) (UniProt Q08210); test: PfDHODH enzyme inhibitors, primary screen, biochemical, C-terminal His tag, absorbance 600 nm (AID 1175); conditions: DCIP absorbance 600 nm, higher = more signal, called active from +8 up or from −8 down;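 note: recombinant parasite enzyme with a five histidine tag at its C terminus; test concentration not given here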
[5] = P. aeruginosa biofilm formation inhibitors, primary screen, strain PAO1, LB-PBS medium, absorbance 600 nm (AID 1176); note: test concentration not given here; conditions: P. aeruginosa PAO1 growth/biofilm, A600, 12 h; higher = more signal
[6] = S. cerevisiae RM11-1a growth modifiers, primary screen, strain RM11-1a, OD600, basal, 24 h (AID 1177); conditions: OD600, 24 h, higher = more signal, called active from +8 up or from −8 down;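 note: cultures grown under basal conditions with no added stressor; test concentration not given here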
[7] = E. coli acrAB mutant growth effects, primary screen, E. coli filamentation inducers, strain DRC39, OD650, 24 h (AID 1178); conditions: higher = more signal, called active from +8 up or from −8 down;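 note: growth measured as culture turbidity by optical density at 650 nm; test concentration not given here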
[8] = E. coli acrAB mutant growth effects, primary screen, E. coli filamentation inducers, strain DRC39, OD650, 48 h (AID 1179);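 note: screen aims at cell division blockers that make cells filament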; conditions: E. coli DRC39 delta-acrAB growth, higher = more signal, called active from +8 up or from −8 down
[9] = RPMI8226 myeloma cell viability, profiling panel, resazurin fluorescence, basal, 24 h, PK04 Diversity Set (AID 1180); conditions: higher = more signal;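 note: RPMI8826 multiple myeloma cell line at 5000 cells per well; test concentration not given here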
[10] = target: E3 ubiquitin-protein ligase XIAP (Homo sapiens) (UniProt P98170); test: XIAP binders, primary screen, biophysical, small-molecule microarray, fluorescence 635 nm (AID 1181); conditions: small-molecule microarray binding, higher = more signal;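 note: score merges 667 nm emission and signal to noise over triplicate slides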
E3 ubiquitin-protein ligase XIAP (Homo sapiens), sequence (P98170 whole entry, looked up): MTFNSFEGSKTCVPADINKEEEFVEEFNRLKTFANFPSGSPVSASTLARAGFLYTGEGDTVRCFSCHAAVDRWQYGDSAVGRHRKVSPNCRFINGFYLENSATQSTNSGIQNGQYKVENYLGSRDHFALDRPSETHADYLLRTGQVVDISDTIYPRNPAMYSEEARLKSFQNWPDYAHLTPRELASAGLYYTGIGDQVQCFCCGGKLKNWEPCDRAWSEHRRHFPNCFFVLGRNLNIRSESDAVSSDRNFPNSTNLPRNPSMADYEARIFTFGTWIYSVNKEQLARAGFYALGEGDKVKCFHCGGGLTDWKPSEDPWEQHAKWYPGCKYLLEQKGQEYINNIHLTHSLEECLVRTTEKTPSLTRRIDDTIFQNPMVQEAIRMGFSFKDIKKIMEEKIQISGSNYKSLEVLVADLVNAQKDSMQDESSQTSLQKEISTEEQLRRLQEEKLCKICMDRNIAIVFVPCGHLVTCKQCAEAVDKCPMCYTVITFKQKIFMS

Dihydroorotate dehydrogenase (quinone), mitochondrial (Plasmodium falciparum (isolate 3D7)), sequence (Q08210 whole entry, looked up): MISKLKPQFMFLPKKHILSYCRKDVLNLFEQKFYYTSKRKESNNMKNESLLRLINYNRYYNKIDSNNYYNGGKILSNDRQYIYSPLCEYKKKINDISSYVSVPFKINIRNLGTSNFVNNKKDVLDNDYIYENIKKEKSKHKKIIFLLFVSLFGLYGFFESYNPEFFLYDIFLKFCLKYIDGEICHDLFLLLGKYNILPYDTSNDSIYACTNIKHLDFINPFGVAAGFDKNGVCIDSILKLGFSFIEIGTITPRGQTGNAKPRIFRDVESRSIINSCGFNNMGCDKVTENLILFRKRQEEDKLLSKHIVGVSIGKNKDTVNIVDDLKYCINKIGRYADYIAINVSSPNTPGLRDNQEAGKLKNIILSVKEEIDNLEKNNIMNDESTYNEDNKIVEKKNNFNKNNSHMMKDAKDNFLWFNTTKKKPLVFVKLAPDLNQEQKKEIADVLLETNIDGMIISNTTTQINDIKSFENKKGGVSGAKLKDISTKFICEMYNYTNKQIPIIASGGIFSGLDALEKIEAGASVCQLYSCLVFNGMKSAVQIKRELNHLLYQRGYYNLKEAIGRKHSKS

Compound	z-score [1]	z-score [2]	z-score [3]	composite z-score [4]	z-score [5]	z-score [6]	z-score [7]	z-score [8]	z-score [9]	composite z-score [10]
CCOC(=O)[C@H](Cc1ccccc1)NC(=O)CCC1CC(OC(=O)NCc2ccc3c(c2)OCO3)CC2(CCCC(COC(=O)NCCCN3CCCC3=O)O2)O1 (stereo not given in full)	0.557	-0.547 (inactive)	0.913 (inactive)	-0.59 (inactive)	-0.801 (inactive)	-0.012 (inactive)	-0.131 (inactive)	0.186 (inactive)	1.36	-0.124
CC(CCN1CCCCc2nc(C)c(C)cc21)=NOC[C@@H](O)[C@H]1O[C@@H]2OC(C)(C)O[C@@H]2[C@H]1O	-0.825	-0.546 (inactive)	-1.03 (inactive)	-0.183 (inactive)	0.335 (inactive)	-0.382 (inactive)	0.78 (inactive)	-0.887 (inactive)	-0.216	-0.0323
CC(CCC(=O)OC[C@H]1O[C@H](C#Cc2ccccc2)C=C[C@@H]1Oc1ccc(C)cc1)=NOC(C)CN1CCCc2nc(C)c(C)cc21 (stereo not given in full)	-0.374	-0.525 (inactive)	-0.541 (inactive)	0.589 (inactive)	0.335 (inactive)	0.797 (inactive)	0.879 (inactive)	-0.41 (inactive)	-0.0206	0.257
CCN1C(=O)[C@H]2[C@H]3[C@H](O)[C@H](O)CC(=NNC(=O)OCc4ccccc4)[C@@H]3CC[C@H]2C1=O	-0.501	0.226 (inactive)	-0.453 (inactive)	-0.283 (inactive)	-0.814 (inactive)	-0.338 (inactive)	0.313 (inactive)	0.0507 (inactive)	-0.747	-0.0476
CO[C@@H]1[C@H](O)CO[C@H]1C=Cc1ccccc1	-1.01	-1.05 (inactive)	0.841 (inactive)	0.295 (inactive)	-0.859 (inactive)	-0.113 (inactive)	-0.442 (inactive)	0.207 (inactive)	0.941	-0.123
CCOC(=O)[C@H](CC(C)C)NC(=O)CCC1CC(OC(=O)NCc2ccc3c(c2)OCO3)CC2(CCCC(COC(=O)NCCc3ccccc3OC)O2)O1 (stereo not given in full)	0.686	0.594 (inactive)	-0.0143 (inactive)	-0.445 (inactive)	0.614 (inactive)	-0.173 (inactive)	-0.163 (inactive)	-1.02 (inactive)	0.512	-0.102
CO[C@H]1COC(=O)CC=C[C@@H](C)COC(=O)[C@H]2CCCN2C(=O)CC=C[C@H]1C	-0.3	-0.872 (inactive)	-0.0093 (inactive)	0.119 (inactive)	0.246 (inactive)	0.473 (inactive)	1.14 (inactive)	0.745 (inactive)	-0.258	0.0595
CCOC(=O)NN=C1C[C@@H](O)[C@@H](O)[C@@H]2[C@@H]3C(=O)N(c4ccc(F)cc4F)C(=O)[C@@H]3CC[C@H]12	0.99	-0.468 (inactive)	1.44 (inactive)	-2.51 (inactive)	0.614 (inactive)	-0.738 (inactive)	0.284 (inactive)	0.498 (inactive)	0.241	-0.176
CCN1C(=O)[C@H]2[C@H]3[C@H](O)[C@H](O)CC(=NOC[C@@H](O)COCc4ccco4)[C@H]3CC[C@H]2C1=O	-0.92	-0.54 (inactive)	-0.809 (inactive)	-0.164 (inactive)	-0.425 (inactive)	-0.178 (inactive)	-0.0557 (inactive)	0.322 (inactive)	-1.23	-0.0948
C[C@@H](c1ccccc1)N1C(=O)[C@H]2[C@H]3[C@H](O)[C@H](O)CC(=NOC[C@@H](O)COCc4ccco4)[C@H]3CC[C@H]2C1=O	-0.259	-0.123 (inactive)	0.899 (inactive)	-0.222 (inactive)	0.118 (inactive)	-0.286 (inactive)	-0.501 (inactive)	-0.267 (inactive)	0.0536	-0.102
COc1ccc(O[C@H]2C=C[C@@H](c3ccccc3)O[C@@H]2CO)cc1	0.121	-4.83 (inactive)	0.222 (inactive)	-0.163 (inactive)	0.438 (inactive)	0.0505 (inactive)	0.137 (inactive)	-0.447 (inactive)	-0.5	-0.042
CCOC(=O)[C@H](Cc1ccccc1)NC(=O)CCC1CC(OC(=O)NCCc2ccc(F)cc2)CC2(CCCC(COC(=O)NCCOc3ccccc3)O2)O1 (stereo not given in full)	0.121	-0.245 (inactive)	-0.02 (inactive)	-0.189 (inactive)	0.651 (inactive)	0.408 (inactive)	0.417 (inactive)	0.343 (inactive)	0.194	-0.0166
O=C1[C@H]2[C@H]3[C@H](O)[C@H](O)CC(=NOC[C@@H](O)COCc4ccco4)[C@@H]3CC[C@H]2C(=O)N1Cc1ccccc1	0.379	-1.64 (inactive)	-0.737 (inactive)	-0.137 (inactive)	-1.01 (inactive)	-0.426 (inactive)	0.17 (inactive)	0.616 (inactive)	0.569	-0.194
CSCC[C@@H]1NC(=O)CC=C[C@@H](C)COC(=O)[C@H](C)COC1=O	0.376	-1.59 (inactive)	0.745 (inactive)	-0.766 (inactive)	0.483 (inactive)	-2.43 (inactive)	1.17 (inactive)	-0.216 (inactive)	-0.135	0.418
COc1ccc(O[C@H]2C=C[C@@H](c3ccccc3)O[C@@H]2CON=C(C)CCN2CCCc3nc(C)c(C)cc32)cc1	0.165	-0.855 (inactive)	-0.662 (inactive)	-0.752 (inactive)	0.699 (inactive)	-0.351 (inactive)	-0.321 (inactive)	-0.112 (inactive)	-0.164	2.22
CC=CC1=C(CO)[C@H](O)[C@H]2O[C@H]2[C@@H]1O	-0.504	-0.299 (inactive)	0.133 (inactive)	0.781 (inactive)	-0.102 (inactive)	0.39 (inactive)	0.615 (inactive)	-0.442 (inactive)	0.694	-0.204
CCOC(=O)[C@H](Cc1ccccc1)NC(=O)CCC1CC(OC(=O)NCCc2ccc(F)cc2)CC2(CCCC(COC(=O)NCCC(C)C)O2)O1 (stereo not given in full)	0.456	-0.0624 (inactive)	0.129 (inactive)	0.0106 (inactive)	0.0737 (inactive)	1.05 (inactive)	0.953 (inactive)	-0.203 (inactive)	1.16	-0.0543
COc1ccc(COC(=O)NN=C2C[C@@H](O)[C@@H](O)[C@@H]3[C@@H]4C(=O)N([C@@H](C)c5ccccc5)C(=O)[C@@H]4CC[C@H]23)cc1	0.453	-0.111 (inactive)	0.334 (inactive)	-0.308 (inactive)	0.683 (inactive)	-0.677 (inactive)	-0.267 (inactive)	0.197 (inactive)	0.818	0.0193
CC(=O)OC[C@H]1O[C@@H](ON=C(C)CCN2CCCCc3nc(C)c(C)cc32)[C@H](OC(C)=O)[C@@H](OC(C)=O)[C@@H]1OC(C)=O	-0.077	-0.436 (inactive)	0.382 (inactive)	-2.52 (inactive)	-0.679 (inactive)	-1.15 (inactive)	-1.24 (inactive)	-0.816 (inactive)	-0.0356	0.0899
C[C@@H](c1ccccc1)N1C(=O)[C@H]2[C@H]3[C@H](O)[C@H](O)CC(=NNC(=O)OCc4ccccc4)[C@@H]3CC[C@H]2C1=O	-0.289	0.862 (inactive)	-0.465 (inactive)	-0.594 (inactive)	-0.155 (inactive)	-0.396 (inactive)	0.288 (inactive)	0.476 (inactive)	-0.158	-0.0749
CC(C)CON=C1C[C@@H](O)[C@@H](O)[C@@H]2[C@@H]3C(=O)N(c4ccc(F)cc4F)C(=O)[C@@H]3CC[C@@H]12	0.372	-1.98 (inactive)	0.88 (inactive)	-2.1 (inactive)	-0.27 (inactive)	-1.22 (inactive)	1.01 (inactive)	0.15 (inactive)	-0.226	-0.0296
CC(C)CON=C1C[C@@H](O)[C@@H](O)[C@@H]2[C@@H]3C(=O)N(Cc4ccccc4)C(=O)[C@@H]3CC[C@H]12	0.0344	-1.11 (inactive)	1.15 (inactive)	-0.451 (inactive)	0.92 (inactive)	-1.17 (inactive)	0.68 (inactive)	-1.08 (inactive)	0.851	-0.0436
CC(CCN1CCc2nc(-c3ccccc3)c(-c3ccccc3)cc2C1)=NO[C@@H](C)c1cc(-c2c(C)cc(C)cc2C)no1	-0.377	-1.7 (inactive)	0.553 (inactive)	-2.15 (inactive)	-0.634 (inactive)	-0.482 (inactive)	-1.04 (inactive)	-1.01 (inactive)	0.812	-0.209
COC(=O)CC=C[C@@H](C)[C@@H](C=NOC[C@@H](O)[C@H]1O[C@@H]2OC(C)(C)O[C@@H]2[C@H]1O)OC	-0.904	-0.385 (inactive)	-0.311 (inactive)	0.757 (inactive)	-0.525 (inactive)	0.442 (inactive)	0.404 (inactive)	0.493 (inactive)	-1.51	-0.158
CC(=O)OC[C@H]1O[C@H](CCON=C(C)CCN2CCCc3nc(C)c(C)cc32)C=C[C@@H]1OC(C)=O	0.0171	1.34 (inactive)	-0.102 (inactive)	0.245 (inactive)	0.511 (inactive)	1.3 (inactive)	0.565 (inactive)	0.16 (inactive)	-0.0643	-0.0878
C#CCCCON=C1C[C@@H](O)[C@@H](O)[C@@H]2[C@@H]3C(=O)N(CC)C(=O)[C@@H]3CC[C@H]12	-0.588	0.866 (inactive)	-0.729 (inactive)	-0.0526 (inactive)	-0.143 (inactive)	-0.0584 (inactive)	-0.312 (inactive)	-0.241 (inactive)	-1.09	-0.114
